The results in this text go back to PubChem BioAssay AID1508600 (Functional Genomics Laboratory (NCATS/FGL), 2020).

Screen size: about 53,000 sequences; about 3,700 (7%) were called active.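 Rule for the calls: active = gene knockdowns whose robust z-score for IL-1 alpha signal is at least 2 or at most -2, so actives lie on both sides; inactive = the rest.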 Shown is part of a subset that was picked to be rich in actives.

A short description of the test: Components of the Cytosolic LPS Sensing Pathway: Gene Identification via Genome-wide siRNA Screen.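 Note: robust z of the log signal after scaling to non-targeting control siRNA wells of the plate.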 The conditions noted are these: RAW264.7 macrophages, IL-1a HTRF, actives lie on both sides, screened at 100 nM (by protocol), cells primed 5 h with Pam3CSK4 first. Put shortly: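 Mouse macrophage line RAW264.7 is transfected with siRNA (100 nM final), grown 48h, primed with TLR ligand Pam3CSK4 5 h and given intracellular LipidA 24 h. IL-1a in supernatant is read by HTRF and viability by luminescence.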
A general note: Time-resolved FRET reads energy transfer from a long-lived donor to a nearby acceptor.
Consider CCAAUAAGUGACCUUUUUUTT against Tmprss11b, for which the z-score is -0.989 (inactive). To GGAUGAAAGAAAAGAAACUTT against Hoxd11 belongs -0.335 (inactive). The figure for CCUUGGGAAUUACCCAGAGTT against Cage1 is -0.565 (inactive). For GCUUCCCGCUAUGAGUUCATT against Shisa7, the z-score is 2.24 (active). To GGGAAUUUCCUGAAAUCCUTT against Mettl8 belongs -0.167 (inactive); to CAGCUUGUGCUCGAGUAAATT against Gm3579, -1.14 (inactive); to CGAUGUUUUCAUGAACGACTT against Tctex1d2, 0.738 (inactive). The figure for GCGUAAUUCCAGCAGAUGUTT against Mepe is 1.74 (inactive); for GGACAUAUAUAGCAAGGAGTT against Polrmt it is 1.07 (inactive). To “GCUACGCAAUAAGACCACATT against Lamc3” belongs 2.25 (active); to GGUAUGGUUUCUAUAACAATT against Arsj, 0.814 (inactive).

Turning to GGCAAAUAUUCAGUUUGGATT against Scarb2, the z-score was -0.00406 (inactive).

With CCAGUGAUAACUCUCUUGUTT against A830039N20Rik, the z-score is 1.23 (inactive).

GGCCUUUGGUACAUGUAGUTT against Olfr692: the z-score is 0.557 (inactive). As for GGUGGAUGCCUUGAAUAUGTT against 1700029P11Rik, the z-score was -2.25 (active).

Regarding CCACUUACAUGUCAGAUUATT against Slc30a6, the z-score was 1.09 (inactive). To GCACCAUUAAGGUUGCCAATT against Nudt11 belongs -1.16 (inactive); to GCUAUCAUGAAGCUAAAUGTT against Igf2bp1, 0.267 (inactive). To “GAAGGUGAAGUGCAGGAAGTT against Fxyd7” belongs -0.081 (inactive). To GGUAGAAUUGUGAUCUCAGTT against Bco2 belongs -0.411 (inactive).

Turning to GGGAACAAACCUUGAUUCUTT against Adam24, the z-score was 3.49 (active). The figure for GGACAAGAUAGGAGGAGACTT against Abhd16a is -0.776 (inactive); for GGAGCAAGGCUACAUUUUUTT against Itih3 it is 1.36 (inactive). To GGAAAAUUGAUAGCAAGCUTT against Fbxw15 belongs 1.9 (inactive); to GGAGAUUUAUACACACUUGTT against Snx17, 0.615 (inactive); to GGAAACUUCAGACUAGUCATT against Eif2s3y, -0.0291 (inactive).

Turning to GGUUGUUUUGGAAUUGAUATT against Smu1, the z-score was -2.82 (active).

For the sequence CGUGAACAGCUUUAAGGUGTT against Usp27x, the z-score is 1.34 (inactive). To GCUAAAGUGACCUUAAAACTT against Phactr4 belongs -0.382 (inactive). To GGAUAACUAUAUUCCAGUGTT against Rhobtb3 belongs 0.885 (inactive). To CCUGGAUACCUUCAACUAUTT against Galnt14 belongs -0.209 (inactive); to GGCUCUAACAUGACAAUUUTT against Hyal1, -0.251 (inactive).

For GGCCAGACACUACAGGUAATT against Aldh16a1, the z-score is 0.0594 (inactive). For GGAUUAGCCUGGUCCUUUUTT against Dusp14, the z-score is 0.989 (inactive). To GGAAACUUGUUGAAGAGAUTT against Ptprz1 belongs 2.37 (active). The figure for GCUAGAGUCCAUAAACAAUTT against Olfr1148 is -0.0654 (inactive); for CCCAAUUUGGAGCUAUCAGTT against Cwh43 it is -0.89 (inactive). To CGUGAAAAAGUUAGCAAGUTT against Tars2 belongs 0.198 (inactive). Regarding GCCAUUAAGGAAAUGUUCUTT against Olfr426, the z-score is -0.969 (inactive).

As to GCACGAAGGUCGUUAUUAUTT against Wls, the z-score is -0.28 (inactive). The figure for GGACAAAGGGAUAAUGCUGTT against Aldoc is 0.735 (inactive); for “GGCUUUCUUCAGUUUUGUCTT against Slc33a1” it is -1.37 (inactive); for GGAGGUUUUACUCAAACAUTT against Sec14l2 it is 1.35 (inactive).

In the case of GGUGUUCAAAAUUCCUGCCTT against Mbl2, the z-score was 0.0864 (inactive). Take GCAUAAGCUACUGCUGACATT against Pcdha6: the z-score is -0.782 (inactive). To GCCUUUCUCGCUACUUAGUTT against Cltc belongs 2.83 (active); to GGGUGAUCGCACGAUUGAGTT against Casq2, 0.364 (inactive). The figure for GGAAGAUAAAUCACAAUCATT against Cdc37l1 is 0.051 (inactive); for CCAUCAUGACGGUUCCCUATT against Mrgpra5 it is -1.43 (inactive); for GCUGAAUACAACGUGAGAUTT against Tdh it is -4.05 (active). The figure for GGGUCUGCCGUCAUCCAUATT against Acp6 is -0.563 (inactive); for “GCUAGACUUCUUUGUGCGATT against Abhd8” it is 0.656 (inactive). GGAACUUCUACAGUCCUCCTT against Parp16: the z-score was 0.193 (inactive).

Take GCUAUAGACAAGGAGAGUATT against Galnt6: the z-score is 0.62 (inactive). Turning to GGCUAUUGUGGAGAAGAUCTT against Cblif, the z-score was -2.07 (active). To GCAUGACAGGAAACUCUCUTT against Olfr1308 belongs -0.825 (inactive). For the sequence GGUCUACGCGCUCUAUGAATT against Gpr150, the z-score is -1.03 (inactive). To “GGCUUUUUGUCUAACAAGUTT against Trappc13” belongs 0.23 (inactive). Turning to GGUUAACUCCUUUUCUAGATT against Ints13, the z-score is -0.52 (inactive).

On to GGCGACAGCGUAAAAGUACTT against Lyst, for which the z-score is -0.347 (inactive). To CCAGAUGGAAAGCGAAAAATT against Thra belongs -0.27 (inactive); to GGCAUUUCAUGUAGCUAAATT against Spata18, 2.04 (active). To GGAAGAACAUUGUUACCUGTT against Svep1 belongs 1.1 (inactive). To CGGUUAGAGCAUUAAGUUCTT against Lias belongs 0.817 (inactive). As to GCACCAAAAUACACGAAAGTT against Ptpdc1, the z-score was -1.11 (inactive). For GGGAGCAGUCUUCCCUCAUTT against Cox8a, the z-score was -1.44 (inactive).

Regarding GGGCUGAUCUUUUUAACUGTT against Tpm3, the z-score was -0.581 (inactive).

Take GGCCACAAAGACUCUGUGATT against Aamp: the z-score is -2.25 (active). To CCAAGCCUCCAAUGGUCAGTT against Stat6 belongs -0.623 (inactive).

For the sequence GCUUCAAAACAAACCCUUGTT against Parp11, the z-score was -1.58 (inactive).

For GGUCGGUUGCUUUAGUGAATT against Magee2, the z-score is 1.42 (inactive). Turning to CCAAUUUUCAAGAUCGGUCTT against Pakap, the z-score was 0.347 (inactive). The figure for GGACUUCACAAGACUUCAATT against Nfam1 is 2.06 (active). As for GGUGGCCAAACAGGAAAAGTT against Fau, the z-score was 0.91 (inactive). For the sequence GGUACAACAAAAAUGUGACTT against Vmn1r73, the z-score is -1.39 (inactive). Turning to CGCCUCAUCAUCUCGAUUCTT against Cnga3, the z-score is -1.63 (inactive). To GGACCUUGAGAUAUCUUUUTT against D130020L05Rik belongs -0.361 (inactive); to GGCCGCAUACUGAUGAAAGTT against Scgn, -0.395 (inactive); to CCUUCUAAGAGAAAAACGUTT against Eps15, 0.198 (inactive).

For GGUGCUUUCUGGAUGAAGATT against Akirin1, the z-score is -0.282 (inactive). To GGUAGAGGAUGCGAUGCUGTT against Msi2 belongs 4.61 (active); to GCCCAAGAAUGUGCCUUAUTT against Olfr1278, -0.578 (inactive); to GCAGACAUUGCACAAACCCTT against Ankrd10, 0.355 (inactive). To “GGAAUAUUGUGGCCUUAUATT against Bnip3” belongs 0.489 (inactive); to GGUCUUCAUGGUCAAAGUGTT against Fzd10, 2.11 (active). To GGGAGAGAGUUGGCUCUGATT against Prg3 belongs -0.184 (inactive).

Turning to GGAAUUUGUCAGGUUCCAATT against Grik4, the z-score is 0.859 (inactive). The figure for GGUCAUCUUCCUUUUUGCUTT against Olfr1501 is -1 (inactive); for GGUUGAUGACAACAAGAAATT against Rps12 it is -0.368 (inactive); for GGCAGUAAUAGGAGACCAUTT against Ces1d it is 2.76 (active).

Turning to GGAUUUUCUCUAUGCAGGCTT against Dcaf15, the z-score is 0.0862 (inactive). Take GGUAAAAAACCAAGAACAATT against Ednrb: the z-score was 2.17 (active).

With CCAUCCCAUUUAAUGGAUGTT against Olfr1257, the z-score is 1.09 (inactive). GGAUAUAACUGCUAUGGUUTT against Rhebl1: the z-score was -0.241 (inactive). To “UGGUCACCUUUCUCUUAUUTT against Tas2r140” belongs -0.575 (inactive); to GCUGUACCACAACUAGUCATT against Cdc7, 0.977 (inactive). To GGAGAAAUUCUUCAAUGAGTT against Syt2 belongs -0.19 (inactive); to GCCUGAGAAGAUAGACUGATT against Pigs, 0.114 (inactive); to CCAAGCGAAUGCUGGACAUTT against Cox4i1, 3.44 (active). GCCUGGAUACAAUUACCCUTT against Tc2n: the z-score was -0.893 (inactive).

GGCCUUAGGAAAAAAAAAGTT against Bad: the z-score was 0.956 (inactive). The figure for GGAACCAAUCUUGGUCUCATT against Tln2 is -0.66 (inactive); for GGAAGCAUGCAAUGAUAUUTT against 4933431E20Rik it is -2.31 (active). The figure for GCAUUUAAAAUACACGGUGTT against Arg1 is 0.264 (inactive); for GGGUUGAUUUGGUGUUUUATT against Usp46 it is 0.673 (inactive). For the sequence GCUAGUUUCCGUCGCUUUGTT against Cpeb4, the z-score is 0.555 (inactive). To GCAGUUCAAGUCUUGAAUATT against Olfr934 belongs -1.09 (inactive).
